Test results taken from a collection of fitness landscapes (doi:10.1126/science.1257360).
In all, about 140,000 sequences were measured (“enrichment ratio after two sorts for PhoP signalling”: median about 0, highest 2% from about 11 on). For the sample, the highest values were picked, then their nearest neighbours and some sequences at random.

B1: PhoQ; a variant is named by its letters at X, in order, P23837 (parent)
chain: MKKLLRLFFPLSLRVRFLLATAAVVLVLSLAYGMVALIGYSVSFDKTTFRLLRGESNLFYTLAKWENNKLHVELPENIDKQSPTMTLIYDENGQLLWAQRDVPWLMKMIQPDWLKSNGFHEIEADVNDTSLLLSGDHSIQQQLQEVREDDDDAEMTHSVAVNVYPATSRMPKLTIVVVDTIPVELKSSYMVWSWFIYVLSANLLLVIPLLWVAAWWSLRPIEALAKEVRELEEHNRELLNPATTRELTSLVRNLNRLLKSERERYDKYRTTLTDLTHSLKTPLXXLQXXLRSLRSEKMSVSDAEPVMLEQISRISQQIGYYLHRASMRGGTLLSRELHPVAPLLDNLTSALNKVYQRKGVNISLDISPEISFVGEQNDFVEVMGNVLDNACKYCLEFVEISARQTDEHLYIVVEDDGPGIPLSKREVIFDRGQRVDTLRPGQGVGLAVAREITEQYEGKIVAGESMLGGARMEVIFGRQHSAPKDE

Variants of: B1
Test: enrichment ratio after two sorts for PhoP signalling (ratio (wild type AVST 3.29)); higher = more functional
Details: with PhoP (E. coli)

Variant | enrichment ratio
IIYR | ≤ 0.25
DKAR | ≤ 0.25
LMEW | ≤ 0.25
VFIY | ≤ 0.25
KSGI | ≤ 0.25
TSGI | 12.8
TMFP | ≤ 0.25
ATGS | 5.38
TTGI | 9.44
MMGI | ≤ 0.25
TMGI | 20.6
ATGI | 13.1
KCGI | ≤ 0.25
MGHD | ≤ 0.25
TSDS | 0.648
FMNE | ≤ 0.25
QEAQ | ≤ 0.25
SEAQ | 13.7
SRAQ | ≤ 0.25
NEAQ | ≤ 0.25
SLAQ | 3.9
TEAQ | 28
LILM | ≤ 0.25
MPQI | ≤ 0.25
IQHE | ≤ 0.25

Variant | enrichment ratio
EPTW | ≤ 0.25
SMAC | 12.5
GMAC | ≤ 0.25
SMPC | ≤ 0.25
NNAC | ≤ 0.25
TMAC | 28.2
CMAC | 23.4
KMAC | ≤ 0.25
SMTC | 8.15
NMAC | ≤ 0.25
VQIW | ≤ 0.25
NELI | ≤ 0.25
MAEF | ≤ 0.25
RVFY | ≤ 0.25
SKNN | ≤ 0.25
NLIQ | ≤ 0.25
SAAT | 3.66
CALN | 65
SPLK | ≤ 0.25
KALY | ≤ 0.25
SAVT | 0.95
SALK | 15.2
SALT | 11.2
SALY | 11.8
QILN | ≤ 0.25

Variant | enrichment ratio
NALN | ≤ 0.25
KYLK | ≤ 0.25
NALY | ≤ 0.25
AFGW | ≤ 0.25
DHYR | ≤ 0.25
VAYT | ≤ 0.25
QIHG | 2.32
YSRD | ≤ 0.25
NFVV | ≤ 0.25
KALN | ≤ 0.25
SAPA | ≤ 0.25
SAMK | 17.9
SAMG | 5.01
SAMS | 7.54
SALA | 5.84
SALN | 11.9
SALS | 11.5
SACN | 9.88
SYEW | ≤ 0.25
PEIY | ≤ 0.25
VINR | ≤ 0.25
ELMR | ≤ 0.25
DFTI | ≤ 0.25
SRMM | 1.64
LCMM | 26.9

Variant | enrichment ratio
TQMM | 57.7
NQMM | ≤ 0.25
LCWM | ≤ 0.25
FQMM | 5.91
SPMM | ≤ 0.25
SEMM | 32.5
SYMM | 0.307
KFMM | ≤ 0.25
SAMM | 12.7
SIMM | 1.49
PFQY | ≤ 0.25
GAKN | ≤ 0.25
FYYW | ≤ 0.25
FFHN | ≤ 0.25
SYFV | ≤ 0.25
WNTR | ≤ 0.25
WKFY | ≤ 0.25
EDEV | ≤ 0.25
TFAW | ≤ 0.25
HTHM | ≤ 0.25
YRCS | ≤ 0.25
RLLR | ≤ 0.25
YTMM | 11.8
SSMM | 19.1
STMM | 18.6

Variant | enrichment ratio
NGMM | ≤ 0.25
SQMM | 3.97
SWMM | ≤ 0.25
TGMM | 16
KYMM | ≤ 0.25
YYMM | ≤ 0.25
YAMM | 3.27
RGMM | ≤ 0.25
APTA | ≤ 0.25
HDAK | ≤ 0.25
NSKR | ≤ 0.25
FYPF | ≤ 0.25
SSWP | ≤ 0.25
IRWL | ≤ 0.25
QACS | ≤ 0.25
PGDN | ≤ 0.25
GRMN | ≤ 0.25
NMLY | ≤ 0.25
QPMM | ≤ 0.25
GGMM | ≤ 0.25
NIMM | 16
FTMM | 12.1
MMMM | ≤ 0.25
NHMM | ≤ 0.25
MTMM | 59.5

Variant | enrichment ratio
YHMM | ≤ 0.25
THMM | 17.6
WIMM | ≤ 0.25
SHMM | 2.18
FSMM | 4.33
PMCS | ≤ 0.25
REDA | ≤ 0.25
PAGC | ≤ 0.25
YDLP | ≤ 0.25
IRNP | ≤ 0.25
DPYV | 2.59
EAKL | ≤ 0.25
VTGM | ≤ 0.25
SCMM | 14.4
VTTS | ≤ 0.25
KCMM | ≤ 0.25
YSWM | ≤ 0.25
NRMM | ≤ 0.25
SLMM | 5.51
YEMM | 16.1
YSMM | 14.3
VTTM | 16.4
YERM | ≤ 0.25
YEGM | ≤ 0.25
RADI | ≤ 0.25

Variant | enrichment ratio
MQSS | ≤ 0.25
NLSW | ≤ 0.25
FRTV | ≤ 0.25
NQTP | ≤ 0.25
GFHH | ≤ 0.25
SQRD | ≤ 0.25
VHHE | ≤ 0.25
GQMM | 11.4
TCMM | 11.8
TYMM | 2.16
GTMM | 5.34
VYMM | ≤ 0.25
VTPM | ≤ 0.25
VTMM | 12.1
GYMM | 0.253
YEMS | 14.7
YEMW | ≤ 0.25
VCMM | 2.29
YEMV | 2.64
ILAT | 0.361
HVDN | ≤ 0.25
TLEY | ≤ 0.25
KMTV | ≤ 0.25
FPHD | ≤ 0.25
WHGQ | ≤ 0.25

Variant | enrichment ratio
QGMM | 31.6
MCMM | 11.9
KSMM | ≤ 0.25
FCMM | 8.52
NSMM | 1.7
TSMM | 21.5
QTMM | ≤ 0.25
SKMG | 3.1
MDMM | ≤ 0.25
SKMM | 24.1
FFMM | ≤ 0.25
QLQK | ≤ 0.25
TKIP | ≤ 0.25
ELAY | ≤ 0.25
NETK | ≤ 0.25
MVNN | ≤ 0.25
RGIV | ≤ 0.25
SFSE | ≤ 0.25
ETYT | ≤ 0.25
MTEV | ≤ 0.25
